Consider 36 molecules from ChEMBL document CHEMBL1157539, “Thousands of chemical starting points for antimalarial lead identification” (Nature, 2010).

This assay has as its system HepG2. In words: GSK_TCMDC: Percent inhibition of human HepG2 cell line. Test compounds present at 10uM. In kind it is functional.
As for `COc1ccc2c(Nc3ccc(N4CCN(C)CC4)cc3)cc(C)nc2c1`, the Inhibition (in general, the relative decrease from the control value, in per cent) is listed as 23%.
Under `CCOc1cc(C)ccc1C1CCN(CCCCNC(=O)c2cnc(-c3ccc(C(F)(F)F)cc3)[nH]2)CC1` stands 16%.
Under `CCC(CC)n1cc2c(ccc3nc(N)nc(N)c32)n1` stands 61%; under `CC(C)Nc1nc(NCCc2c[nH]cn2)nc(NCc2cccc3ccccc23)n1`, 4%; under `COc1cccc2cc(C(=O)N[C@@H](CC(C)C)C(=O)N[C@H](C=NNC(=O)OC(C)(C)C)CC(C)C)oc12`, 8%.
Under `CCOC(=O)NC1=NC(=N)N(OCCCOc2cc(Cl)c(Cl)cc2Cl)C(C)(C)N1` stands 63%.
Take `COc1cc(NCCCNCC2c3ccccc3Oc3ccccc32)nc2ccccc12.O=C(O)C(F)(F)F`: the Inhibition came out at 99%.
For `Cc1[nH]c(C)c(-c2cccc(-c3ccc(OC(F)(F)F)cc3)c2)c(=O)c1Br`, the Inhibition was determined as 45%.
In turn, `CCN1CCN(c2cc(C)c3cc(NC(=O)c4cccc([N+](=O)[O-])c4)ccc3n2)CC1` displayed an Inhibition of 74%.
Molecule `COc1ccc2[nH]c(C)cc(=NN=Cc3cc(C)ccc3O)c2c1` yielded an Inhibition of 78%.
The figure for `COc1cc2nc(Nc3ccc(Oc4ccccc4)cc3)nc(Nc3ccc(Oc4ccccc4)cc3)c2cc1OC` is 5%; for `Br.CC1(C)N=C(N)N=C(N)N1OCCCOc1cccc(C(=O)O)c1` it is 73%.
Under `CN(C)c1ccc(CN2CCCC(CNC(=O)c3ccc(-c4cccc(C(F)(F)F)c4)s3)C2)cc1.O=C(O)C(F)(F)F` (stereo unspecified) stands 32%; under `COc1ccc(Cl)cc1NC(=O)Nc1ccnc2ccccc12`, 13%; under `O=C(Nc1cccc(-c2ccc(-c3nc4cc(C(F)(F)F)ccc4[nH]3)cc2)c1)Nc1ccc(Cl)c(Cl)c1`, 93%.
`COc1ccc2nccc([C@@H](O)CN3CCC(NC(=O)c4ccc5nc(-n6cccc6)sc5c4)CC3)c2c1`: the Inhibition was 26%.
Consider `COc1ccc2nc(NC(N)=NC(=O)Nc3ccccc3)nc(C)c2c1`, for which the Inhibition is 3%.
`Cc1c(S(=O)(=O)Nc2ccc3nccc(N4CCN[C@H](C)C4)c3c2)sc2ccc(Cl)cc12.Cl` returned an Inhibition of 16%.
The figure for `O=C(Nc1ccccc1)NC1CCN(CCC2(c3ccc(Cl)c(Cl)c3)COCN(C(=O)c3ccccc3)C2)C1` (stereo unspecified) is 23%; for `COc1ccc(-c2cccc(NC(=O)c3cccc(F)c3)c2)cc1CN1CCCN(C)CC1.O=C(O)C(F)(F)F` it is 42%.
Under `CCn1cc(CN2CCCC(C(=O)Nc3ccc(-c4nc5ccccc5[nH]4)cc3)C2)c(C)n1` (stereo unspecified) stands 22%.
For `O=C(Nc1ccccc1)N(Cc1cccc(-c2ccc(CNCCc3ccccc3)cc2)c1)C1CCN(Cc2ccccc2)CC1.O=C(O)C(F)(F)F`, the Inhibition is recorded as 100%.
Under `O=C(CCc1c[nH]cn1)Nc1cccc(-c2ccc(-c3nc4ccccc4[nH]3)s2)c1` stands 11%; under `NS(=O)(=O)c1cccc(Nc2nccc(-c3cnn4ncccc34)n2)c1`, 39%.
`OCCCCCCNc1nc(NCc2ccccc2-c2ccc(C(F)(F)F)cc2)nc(N2CCNCC2)n1` yielded an Inhibition of 13%.
With `NC1CCCN(Cc2ccc(-c3ccc(-c4nc5cc(F)ccc5[nH]4)s3)cc2)C1.O=C(O)C(F)(F)F` (stereo unspecified), the Inhibition is listed as 40%.
The figure for `Cc1cc(N/N=C/c2ccccc2[N+](=O)[O-])c2cc(C(F)(F)F)ccc2n1` is 0%; for `CC(=O)Nc1cccc(C(=O)Nc2ccc(-c3ccc(-c4nc5cccc(C)c5[nH]4)s3)cc2)c1` it is 94%; for `COc1nc2c(CCN3CCC(NCc4ccc5c(c4)NCCO5)CC3)c(Cl)cnc2cc1F.Cl` it is 23%.
Under `COc1ccc(-c2cnc3[nH]cc(-c4ccncc4)c3c2)cc1OC` stands 52%; under `COc1cc2nc(NCc3cccc(CNC(=O)c4ccc(-c5ccc(C(C)=O)cc5)cc4)c3)nc(N)c2cc1OC.O=C(O)C(F)(F)F`, 32%.
For the molecule `O=C(NCc1ccc(F)cc1)Nc1ccc(-c2cccc(-c3nc4cc(C(F)(F)F)ccc4[nH]3)c2)cc1`, the Inhibition is on record as 41%.
Turning to `COc1ccc(N2C(=O)c3c(c4ccccc4n3C)C2c2ccccc2O)cc1` (stereo unspecified), the Inhibition amounted to 32%.
Under `CC1(C)CCC(C)(C)c2c1ccc(C1CCN(CCCCNC(=O)c3ccc(-c4ccc(C#N)cc4)cc3)CC1)c2O` stands 81%.
The figure for `CCCNC[C@@H](O)[C@H](Cc1ccccc1)NC(=O)c1cc(NCC)cc(N2CCCC2=O)c1` is 0%.
Under `CN1CCN(CCCN(Cc2csc(-c3ccc(CNCc4ccccc4)cc3)n2)C(=O)Nc2cccc(Cl)c2)CC1.O=C(O)C(F)(F)F` stands 32%.
